In PubChem BioAssay AID1159580 (chemical genetic matrix, 2015):
The campaign covered roughly 5,500 compounds. About 2,000 (36%) were called active. Inconclusive results (about 18%) are left out. Rule as the data show it: active = normalized growth mostly below about 0.91 (no sharp cut-off); inconclusive = no clear call, values can overlap the other calls; inactive = mostly above about 0.92. Some of the results follow.

Test: chemical genetic growth profiling, strain panel (AID 1159580);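 also: tested at 20 µM; growth read once vehicle control cultures reached saturation at 30 °C; 1 = growth at the plate median or of vehicle wells; lower values mean less growth of the strain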
Details: growth OD

Measured: normalized growth

CC(=O)Oc1ccc(Cl)c2cccnc12
inactive: S. cerevisiae deletion strains, locus YOL012C, strain htz1 0.23
active: S. cerevisiae deletion strains, locus YJL187C, strain SWE1, stronger effect = lower value 0.0588 | S. cerevisiae deletion strains, locus YJR043C, strain POL32, stronger effect = lower value 0.0605 | S. cerevisiae deletion strains, locus YJR075W, strain HOC1, stronger effect = lower value 0.0612 | S. cerevisiae deletion strains, locus YKL009W, strain mrt4, stronger effect = lower value 0.0837 | S. cerevisiae deletion strains, locus YKL068W, stronger effect = lower value 0.061 | S. cerevisiae deletion strains, locus YKL085W, strain MDH1 (second series), stronger effect = lower value 0.0554 | S. cerevisiae deletion strains, locus YKL085W, strain MDH1, stronger effect = lower value 0.0554 | S. cerevisiae deletion strains, locus YKL160W, strain elf1, stronger effect = lower value 0.058 | S. cerevisiae deletion strains, locus YKL190W, strain CNB1, stronger effect = lower value 0.0452 | S. cerevisiae deletion strains, locus YKR001C, strain vps1, stronger effect = lower value 0.0643 | S. cerevisiae deletion strains, locus YKR026C, strain gcn3, stronger effect = lower value 0.0619 | S. cerevisiae deletion strains, locus YKR091W, strain srl3, stronger effect = lower value 0.0618 | S. cerevisiae deletion strains, locus YLL001W, strain dnm1, stronger effect = lower value 0.0631 | S. cerevisiae deletion strains, locus YLL026W, stronger effect = lower value 0.0596 | S. cerevisiae deletion strains, locus YLL041C, strain sdh2, stronger effect = lower value 0.0561 | S. cerevisiae deletion strains, locus YLR027C, strain aat2, stronger effect = lower value 0.0554 | S. cerevisiae deletion strains, locus YLR039C, strain RIC1, stronger effect = lower value 0.0795 | S. cerevisiae deletion strains, locus YLR058C, strain SHM2, stronger effect = lower value 0.0497 | S. cerevisiae deletion strains, locus YLR102C, strain apc9, stronger effect = lower value 0.0628 | S. cerevisiae deletion strains, locus YLR221C, strain rsa3, stronger effect = lower value 0.061 | S. cerevisiae deletion strains, locus YLR258W, strain gsy2, stronger effect = lower value 0.0582 | S. cerevisiae deletion strains, locus YLR262C, strain YPT6 (second series), stronger effect = lower value 0.0745 | S. cerevisiae deletion strains, locus YLR262C, strain YPT6, stronger effect = lower value 0.0956 | S. cerevisiae deletion strains, locus YLR268W, strain sec22, stronger effect = lower value 0.0707 | S. cerevisiae deletion strains, locus YLR320W, strain mms22, stronger effect = lower value 0.074 | S. cerevisiae deletion strains, locus YLR330W, strain CHS5, stronger effect = lower value 0.0507 | S. cerevisiae deletion strains, locus YLR342W, strain FKS1 (second series), stronger effect = lower value 0.0702 | S. cerevisiae deletion strains, locus YLR342W, strain FKS1, stronger effect = lower value 0.0632 | S. cerevisiae deletion strains, locus YLR357W, strain rsc2, stronger effect = lower value 0.13 | S. cerevisiae deletion strains, locus YLR370C, strain arc18, stronger effect = lower value 0.0627 | S. cerevisiae deletion strains, locus YLR371W, strain rom2, stronger effect = lower value 0.0668 | S. cerevisiae deletion strains, locus YLR384C, strain iki3, stronger effect = lower value 0.0595 | S. cerevisiae deletion strains, locus YLR418C, strain cdc73, stronger effect = lower value 0.101 | S. cerevisiae deletion strains, locus YML016C, strain PPZ1, stronger effect = lower value 0.0485 | S. cerevisiae deletion strains, locus YML032C, strain rad52, stronger effect = lower value 0.0749 | S. cerevisiae deletion strains, locus YML120C, strain ndi1, stronger effect = lower value 0.0578 | S. cerevisiae deletion strains, locus YML124C, strain tub3, stronger effect = lower value 0.0617 | S. cerevisiae deletion strains, locus YMR058W, strain fet3, stronger effect = lower value 0.0625 | S. cerevisiae deletion strains, locus YMR078C, strain ctf18, stronger effect = lower value 0.0737 | S. cerevisiae deletion strains, locus YMR125W, strain sto1, stronger effect = lower value 0.081 | S. cerevisiae deletion strains, locus YMR129W, stronger effect = lower value 0.0589 | S. cerevisiae deletion strains, locus YMR205C, strain PFK2, stronger effect = lower value 0.0841 | S. cerevisiae deletion strains, locus YMR223W, strain ubp8, stronger effect = lower value 0.069 | S. cerevisiae deletion strains, locus YMR231W, strain pep5, stronger effect = lower value 0.0641 | S. cerevisiae deletion strains, locus YMR307W, strain GAS1, stronger effect = lower value 0.122 | S. cerevisiae deletion strains, locus YNL067W, strain RPL9B, stronger effect = lower value 0.0485 | S. cerevisiae deletion strains, locus YNL071W, strain lat1, stronger effect = lower value 0.0618 | S. cerevisiae deletion strains, locus YNL153C, strain GIM3, stronger effect = lower value 0.048 | S. cerevisiae deletion strains, locus YNL209W, strain ssb2, stronger effect = lower value 0.0585 | S. cerevisiae deletion strains, locus YNL233W, strain BNI4, stronger effect = lower value 0.0581 | S. cerevisiae deletion strains, locus YNL248C, strain rpa49, stronger effect = lower value 0.0904 | S. cerevisiae deletion strains, locus YNL250W, strain rad50, stronger effect = lower value 0.127 | S. cerevisiae deletion strains, locus YNL271C, strain bni1, stronger effect = lower value 0.0631 | S. cerevisiae deletion strains, locus YNL298W, strain CLA4, stronger effect = lower value 0.0622 | S. cerevisiae deletion strains, locus YNL307C, strain MCK1, stronger effect = lower value 0.0688 | S. cerevisiae deletion strains, locus YNL322C, strain KRE1 (second series), stronger effect = lower value 0.0653 | S. cerevisiae deletion strains, locus YNR049C, strain mso1, stronger effect = lower value 0.06 | S. cerevisiae deletion strains, locus YNR052C, strain pop2, stronger effect = lower value 0.0622 | S. cerevisiae deletion strains, locus YOL147C, strain pex11, stronger effect = lower value 0.0595 | S. cerevisiae deletion strains, locus YOR001W, strain rrp6, stronger effect = lower value 0.0713 | S. cerevisiae deletion strains, locus YOR061W, strain CKA2, stronger effect = lower value 0.0492 | S. cerevisiae deletion strains, locus YOR069W, strain VPS5, stronger effect = lower value 0.0514 | S. cerevisiae deletion strains, locus YOR070C, strain gyp1, stronger effect = lower value 0.0596 | S. cerevisiae deletion strains, locus YOR080W, strain dia2, stronger effect = lower value 0.064 | S. cerevisiae deletion strains, locus YOR083W, strain WHI5, stronger effect = lower value 0.0594 | S. cerevisiae deletion strains, locus YOR106W, strain vam3, stronger effect = lower value 0.0646 | S. cerevisiae deletion strains, locus YOR136W, strain idh2, stronger effect = lower value 0.0755 | S. cerevisiae deletion strains, locus YOR144C, strain elg1, stronger effect = lower value 0.0602 | S. cerevisiae deletion strains, locus YOR184W, strain ser1, stronger effect = lower value 0.0785 | S. cerevisiae deletion strains, locus YOR265W, strain rbl2, stronger effect = lower value 0.0601 | S. cerevisiae deletion strains, locus YOR270C, strain vph1, stronger effect = lower value 0.104 | S. cerevisiae deletion strains, locus YOR290C, strain snf2, stronger effect = lower value 0.0601 | S. cerevisiae deletion strains, locus YOR316C, strain cot1, stronger effect = lower value 0.0595 | S. cerevisiae deletion strains, locus YPL051W, strain arl3, stronger effect = lower value 0.0618 | S. cerevisiae deletion strains, locus YPL055C, strain LGE1, stronger effect = lower value 0.0661 | S. cerevisiae deletion strains, locus YPL078C, strain atp4, stronger effect = lower value 0.0648 | S. cerevisiae deletion strains, locus YPL106C, strain sse1, stronger effect = lower value 0.0984 | S. cerevisiae deletion strains, locus YPL240C, strain hsp82, stronger effect = lower value 0.0604 | S. cerevisiae deletion strains, locus YPL241C, strain CIN2, stronger effect = lower value 0.0494 | S. cerevisiae deletion strains, locus YPR119W, strain clb2, stronger effect = lower value 0.0672 | S. cerevisiae deletion strains, locus YPR141C, strain kar3, stronger effect = lower value 0.0666 | S. cerevisiae deletion strains, locus YPR163C, strain tif3, stronger effect = lower value 0.0706 | S. cerevisiae deletion strains, locus YPR167C, strain met16, stronger effect = lower value 0.0624 | S. cerevisiae deletion strains, strain wtn01, stronger effect = lower value 0.0713 | S. cerevisiae strains, strain wild type, stronger effect = lower value 0.0465
